Source: PubChem BioAssay
Where “and” joins values, the source holds several entries; their conditions need not be identical. Equal values may be shown once.

Experiments:
[1] = test system: Botulinum neurotoxin type F light chain protease (Clostridium botulinum); assay: Botulinum neurotoxin type F light chain protease inhibition, multiplex microsphere flow cytometry, validation set (AID 588459); settings: multiplex microsphere protease substrate cleavage assay, at 10 µM, hits give high values
[2] = molecular target: Botulinum neurotoxin type A (Clostridium botulinum) (UniProt P0DPI0); assay: BoNT/A light chain protease inhibitors, biochemical, multiplex microsphere flow cytometry, validation set (AID 588460); settings: at 10 µM, hits give high values
[3] = molecular target: Lethal factor (Bacillus anthracis) (UniProt P15917); assay: Lethal factor protease inhibitors, Bacillus anthracis, multiplex microsphere cleavage assay, validation set (AID 588461); settings: flow cytometry, at 10 µM, hits give high values

Measured: inhibition

COc1ccc(N2C(=O)C3C(C2=O)C(C(=O)c2ccccc2)N2CCCC32)cc1 (stereo not given)
inactive: [1] 1.6% | [2] -0.2% | [3] -3.5%

C#CCN1C(=O)C(O)(c2c(C)[nH]c3ccccc23)c2ccccc21 (stereo not given)
inactive: [1] 0.4% | [2] 0.5% | [3] -3.2%

CC(C(=O)O)c1ccc(-c2ccccc2)c(F)c1 (stereo not given)
inactive: [1] 5.7% | [2] 0.5% | [3] 5.7%

O=C(N/N=C/c1ccc([N+](=O)[O-])o1)c1ccc(O)cc1
inactive: [1] 0.2% | [2] -3.9% | [3] -11.9%

Cc1ccc(-c2nnc(-c3ccc4c(c3)OCO4)o2)cc1
inactive: [1] -1% | [2] -0.1% | [3] -8%

CCCc1c(OCCCCc2nn[nH]n2)ccc(C(C)=O)c1O
inactive: [1] -1.3% | [2] -4% | [3] -10.3%

CCN1C(=O)C(CC(=O)Nc2ccc(OC)cc2)N(CCc2ccc(F)cc2)C1=S (stereo not given)
inactive: [1] 0.2% | [2] 1.4% | [3] 1.4%

COc1ccc(-c2cc(=Nc3ccc(C)cc3)c3ccccc3o2)cc1
inactive: [1] -2.2% | [2] -0.6% | [3] 2.9%

O=C(NC1CCCCC1)c1cc2nc(-c3ccco3)cc(C(F)(F)F)n2n1
inactive: [1] 2.6% | [2] 1.2% | [3] 0.5%

O=C1C2C3C=CC(C4CC34)C2C(=O)N1/N=C/c1ccc(-c2ccc([N+](=O)[O-])cc2)o1 (stereo not given)
inactive: [1] 2.1% | [2] 3.4% | [3] -1.8%

CN1CCc2c(n(CC(O)CN(CCO)CCO)c3ccccc23)C1=O (stereo not given)
inactive: [1] -0.1% | [2] 0.2% | [3] -3.6%

COc1ccc([C@@H]2Sc3ccccc3N(CCN(C)C)C(=O)[C@@H]2OC(C)=O)cc1
inactive: [1] -1.7% | [2] 0.1% | [3] 1%

CC(C)CCNC(=O)[C@H](CC(C)C)NC(=O)[C@H]1O[C@@H]1C(=O)O
inactive: [1] -3.8% | [2] 1.5% | [3] -3%

NC(=O)[C@@H]1[C@@H]2C(=O)N(c3ccc(F)cc3)C(=O)[C@@H]2[C@H]2C=Cc3ccccc3N21
inactive: [1] 0.9% | [2] 1.5% | [3] -5.6%

Cn1c(=O)[nH]c(=O)c2c1nc(Br)n2CCCO
inactive: [1] 2.3% | [2] 0.7% | [3] -5.7%

COC(=O)c1ccc(-c2ncc(-c3cccc4ccccc34)o2)cc1
inactive: [1] -1.4% | [2] -1.3% | [3] 4.9%

c1ccc(CNc2ncnc3nc[nH]c23)cc1
inactive: [1] -7.5% | [2] -1.3% | [3] -4.8%

O=C(CC1(O)C(=O)Nc2ccccc21)c1ccccc1O (stereo not given)
inactive: [1] 0.6% | [2] -0.8% | [3] -1.4%

CC(=O)CCc1oc2ccccc2c1-c1ccccc1
inactive: [1] -0.7% | [2] -1.4% | [3] -3.1%

O=C(c1cccnc1)N1N=C(C2CC2)CC1(O)C(F)(F)F (stereo not given)
inactive: [1] 2% | [2] 1% | [3] 4.2%

CC(C)Oc1ccc2c(=O)c(-c3ccccc3)coc2c1
inactive: [1] 4.4% | [2] 1.4% | [3] 6.8%

CCOC(=O)C(Cc1cc(C(C)=O)ccc1OC(C)C)C(=O)OCC
inactive: [1] 0.4% | [2] -0.1% | [3] -1.9%

CCOc1cc(C)cc2oc(=O)cc(-c3ccccc3)c12
inactive: [1] -2.2% | [2] -0.6% | [3] -4.4%

CC#C[C@]1(O)CC[C@H]2[C@@H]3CCC4=CC(=O)CCC4=C3[C@@H](c3ccc(N(C)C)cc3)C[C@@]21C
inactive: [1] -3.9% | [2] -2% | [3] -7.2%

COc1ccc(C(=O)/C=C2/c3ccccc3CC(C)(C)N2C)cc1
inactive: [1] -2.7% | [2] -1.8% | [3] -1.2%

Cc1cccc(C2=N/C(=C\c3cccnc3)C(=O)O2)c1
inactive: [1] -1.1% | [2] 1.9% | [3] 3.7%

O=C(Nc1ccc(N2CCOCC2)cc1)c1ccc(-c2ccccc2[N+](=O)[O-])o1
inactive: [1] -2.6% | [2] -0.9% | [3] -10.4%

Cn1c(=O)c2nc3ccccc3nc2n(C)c1=O
inactive: [1] -0.9% | [2] 0.5% | [3] -5.4%

CCCC(=O)Nc1ncnc2c1ncn2[C@@H]1O[C@@H]2COP(=O)(O)O[C@H]2[C@H]1OC(=O)CCC
inactive: [1] -0.5% | [2] -1% | [3] -2.7%

CC1COc2c(N3CCN(C)CC3)c(F)cc3c(=O)c(C(=O)O)cn1c23 (stereo not given)
inactive: [1] -0.1% | [2] -0.3% | [3] 3.1%

O=C1CN(O)C=C2N=c3ccccc3=C2N1c1ccc([N+](=O)[O-])cc1
inactive: [1] -2.6% | [2] -2.1% | [3] -4.4%

CC[C@]1(O)CC2CN(CCc3c([nH]c4ccccc34)[C@@](C(=O)OC)(c3cc4c(cc3OC)N(C=O)[C@H]3[C@@](O)(C(=O)OC)[C@H](OC(C)=O)[C@]5(CC)C=CCN6CC[C@]43[C@@H]65)C2)C1 (stereo not given in full)
inactive: [1] 1.5% | [2] 0% | [3] -12.5%

CCOc1ccc2nc(S(N)(=O)=O)sc2c1
inactive: [1] 2% | [2] 0% | [3] 8.4%

O=C1c2ccccc2C(=O)C1c1ccccc1
inactive: [1] -2.6% | [2] 0.2% | [3] 9.8%

CC(CCCC(C)(C)O)NC(=O)c1ccc(OC2CCN(C(=O)C3CC3)CC2)cc1 (stereo not given)
inactive: [1] 0.1% | [2] 0.7% | [3] 1%

COc1ccc(NS(=O)(=O)c2ccc(N)cc2)nn1
inactive: [1] 7.2% | [2] 2% | [3] -0.1%

COc1cc(C2Nc3ccccc3C(=O)N2c2ccccc2)ccc1O (stereo not given)
inactive: [1] 0.9% | [2] 0% | [3] -4.4%

O=C(/C=C/c1ccco1)N1CCN(c2ccccc2)CC1
inactive: [1] -0.6% | [2] -1.8% | [3] -0.6%

O=C(CCN1CCC(c2ccccc2)C1)c1ccc2c(c1)OCCO2 (stereo not given)
inactive: [1] 4.6% | [2] -0.2% | [3] -1.8%

COc1ccc(Cc2nc(-c3ccc(Br)cc3)no2)cc1
inactive: [1] -0.7% | [2] -1.6% | [3] -5.8%

CN(C)[C@@H]1C(=O)C(C(=O)NCN2CCCC2)=C(O)[C@@]2(O)C(=O)C3=C(O)c4c(O)cccc4[C@@](C)(O)C3CC12 (stereo not given in full)
inactive: [1] -4.8% | [2] -5.7% | [3] -8.3%

COc1ccc(/C=C/C(=O)c2cc3cccc(OC)c3oc2=O)cc1
inactive: [1] 2.3% | [2] 2.8% | [3] 8.8%

COc1ccc(C(=O)Nc2cccnc2)cc1C(=O)Nc1cccnc1
inactive: [1] 2.9% | [2] 1.3% | [3] -0.7%

O=C1NC(=O)C(c2ccccc2)(c2ccccc2)N1
inactive: [1] 1.3% and 5.2% | [2] -1% and -1.4% | [3] 0.3% and -2.4%

O=C(Nc1cccc(-c2nc3ncccc3o2)c1)c1ccccc1
inactive: [1] 2.8% | [2] -0.9% | [3] -1.6%

N/C(=N\OC(=O)/C=C/c1ccccc1)c1ccc(Br)cc1
inactive: [1] -3.1% | [2] -0.1% | [3] 2.5%

COC(=O)c1cc(OC)c(OC)cc1NC(=O)Nc1ccc(OC)cc1OC
inactive: [1] -4% | [2] -0.8% | [3] 5.9%

COc1c2c(nc3occc13)C(CC=C(C)C)(OC)C(O)CC2 (stereo not given)
inactive: [1] 0.8% | [2] 0.9% | [3] -4.1%

COc1ccc(C(=O)Nc2ncc3c(n2)CC(C)CC3=O)cc1 (stereo not given)
inactive: [1] -1.5% | [2] -0.9% | [3] -4.5%

CSCC[C@H](NC(=O)OC(C)(C)C)C(=O)N1CCC(C(=O)N[C@@H](C)C(=O)O)CC1
inactive: [1] -3.4% | [2] 0.4% | [3] -4.2%

CC(C)CC(NC(=O)CNC(=O)C1O[C@@H]2OC(C)(C)O[C@@H]2[C@H]2OC(C)(C)O[C@@H]12)C(=O)O (stereo not given in full)
inactive: [1] 2.8% | [2] -2% | [3] 2.8%

O=C(NC1CC1)C1CCN(C2CCN(C(=O)Cc3ccc(F)cc3)CC2)CC1
inactive: [1] -2.4% | [2] -0.6% | [3] 4.9%

COc1ccc(-c2nc3c(=O)n(C)c(=O)[nH]c3n2CCc2ccccc2)cc1
inactive: [1] 1.2% | [2] 0.2% | [3] -1.2%

O=C(c1ccc(Cl)cc1)C1CCCN(C(=O)/C=C/c2ccccn2)C1 (stereo not given)
inactive: [1] 2.6% | [2] -0.7% | [3] 6%

O=c1cnn([C@@H]2O[C@H](CO)[C@@H](O)[C@H]2O)c(=O)[nH]1
inactive: [1] -0.1% | [2] 1.8% | [3] 5.4%

Cc1ccc2c(c1)C(O)(c1c(C)[nH]c3ccccc13)C(=O)N2 (stereo not given)
inactive: [1] -4.4% | [2] -1.6% | [3] -10%

O=C1CC(c2ccc(F)cc2)Cc2nc(NCC3CCCO3)ncc21 (stereo not given)
inactive: [1] -1% | [2] 0.1% | [3] -6.1%

COc1cc(CO)ccc1OCc1nnnn1-c1ccc(C)cc1
inactive: [1] -0.2% | [2] -1% | [3] -8.2%

CCCCN(CCCC)CCCOC(=O)c1ccc(N)cc1
inactive: [1] -1.6% | [2] 0.8% | [3] 1.4%

Cn1c(=O)[nH]c(=O)c2c1nc(NCc1ccco1)n2CCCc1ccccc1
inactive: [1] -0.8% | [2] -0.7% | [3] 0.5%
